High-throughput results (PubChem)
Compounds with a hit are over-represented: about 19% of the library has one in this group of screens.
KB-V1 MDR tox – KB-V1 MDR subline cytotoxicity | 3.4% of 400,000 active | KB-V1 MDR cells viability, CellTiter-Glo, 72 h | AID 1347076 | Potency, µM (titrated, usually from 46.1 µM), hits mostly cytotoxic; also: nearly all actives have a fitted effect of over 60% in size
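Potencies derive from concentration-effect curves fitted to normalized luminescence (CellTiter-Glo) of KB-V1 cells treated for 72 h at 37 degrees C in phenol-red-free DMEM containing 10% FBS.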
DT40 TDP1 CPT – growth inhibition of DT40 Tdp1-/-;hTDP1 cells with camptothecin (screen for TDP1 inhibitors). chicken DT40 Tdp1-/-;hTDP1 cells + 20 nM CPT, ATP luminescence, 48 h. Potency, µM (series often up to 46.2 µM), without a hit: top-dose activity change, negative = growth inhibition, most hits filed as inhibitors. 12% of 420,000 active; also: nearly all actives have a fitted effect of over 55% in size
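Cell growth measured by CellTiter-Glo luminescence after a minimum 48 h, 37 C compound exposure with 20 nM CPT in Tdp1-knockout DT40 cells stably expressing hTDP1, seeded 400/well; qHTS titration format.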
HT1080NT lethal – kills 2HG-producing HT-1080-NT fibrosarcoma cells. HT-1080-NT fibrosarcoma viability, CellTiter-Glo ATP luminescence, 48 h. Potency, µM (series often up to 46.1 µM), without a hit: at the highest dose activity, negative = less viability, actives largely listed as cytotoxic. 1.6% of 360,000 active;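 also: NT is the 2HG producing partner of a matched IDH1 knockdown line; 0% = DMSO-treated cells and -100% = media-only wells without cells; nearly all actives have a fitted effect of over 55% in size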
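Fibrosarcoma NT cells, 750 per well in 5% FBS RPMI, were exposed to compound for 48 hours. Viability: CellTiter-Glo luminescence.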
DT40 TDP1 no CPT – qHTS for Inhibitors of human tyrosyl-DNA phosphodiesterase 1 (TDP1): qHTS in cells in absence of CPT | DT40 Tdp1-/- hTDP1 cells, no CPT, ATP luminescence, 48 h | Potency, µM (highest dose often 46.2 µM), for the others: top-dose activity change, negative = growth inhibition, actives largely listed as inhibitors | 15% of 420,000 active | AID 686978, 2013; also: nearly all actives have a fitted effect of over 55% in size
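A cellular qHTS used chicken DT40 cells lacking endogenous Tdp1 but carrying stably transfected human TDP1. Compounds were applied without camptothecin, and cell growth kinetics were judged by ATP-dependent luminescence after ≥48 hr.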
HT1080 IDH1KD tx – toxicity to HT-1080 IDH1 knockdown cells (counter line); Potency, µM (titrated, usually from 46.1 µM), for inactives: top-dose activity, negative = toxicity, most hits filed as cytotoxic; HT-1080 IDH1 knockdown viability, ATP luminescence, 48 h; 2% of 360,000 active; AID 686971;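 also: 0% = DMSO wells and -100% = cell-free medium wells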
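Knockdown cells (IDH1KD HT-1080) received compounds 2 h after plating at 750 cells/well and were kept 48 h at 37 °C in 5% FBS RPMI. A CellTiter-Glo luminescence read gave % activity for curve fitting.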
KB-3-1 cytotox – kills parental KB-3-1 adenocarcinoma cells; 1.4% of 400,000 active; KB-3-1 viability, CellTiter-Glo ATP luminescence, 72 h; Potency, µM (highest dose often 46.1 µM), hits mostly cytotoxic; also: nearly all actives have a fitted effect of over 60% in size
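Parental KB-3-1 viability, qHTS format: 72 h compound exposure, 37 °C; CellTiter-Glo; media-only wells and DMSO plates as controls; concentration-effect fits on corrected data.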
An asterisk follows results filed as active; i = inactive; ? = inconclusive; nt = no result shown. Calls follow the shape of the dose curve; as a rule, active = well fitted curve in the direction sought with a large enough effect; inconclusive = small, poorly fitted or top-dose-only effect, or another doubt; inactive = no such curve, though single readings can be large; an effect the other way counts as inactive or inconclusive. Unless noted, % is scaled to controls: 0 for no effect and ±100 for the full control effect; potency is read from the fitted curve at half-maximal effect.

SMILES	KB-V1 MDR tox	DT40 TDP1 CPT	HT1080NT lethal	DT40 TDP1 no CPT	HT1080 IDH1KD tx	KB-3-1 cytotox
CC(=O)N1CCc2c(sc(NC(=O)c3ccc(S(=O)(=O)N(C)CC4CCCO4)cc3)c2C(N)=O)C1 (stereo unspecified)	i	?	11%	?	12%	i
CCOC(=O)CNC(=O)N1CCCC(N(C)CCc2ccccc2)C1 (stereo unspecified)	i	2%	-3%	2%	10%	i
COc1cc2c(cc1NC(=O)C(C)Oc1ccccc1)oc1ccccc12 (stereo unspecified)	i	15µM*	nt	?	nt	i
CC(=O)SC1CC(=O)N(c2ccc(C(C)(C)C)cc2)C1=O (stereo unspecified)	?	3.3µM*	3%	8.2µM*	?	i
O=[N+]([O-])c1ccccc1-c1ccc(/C=N/n2cnnc2)o1	?	-15%	5%	-13%	-21%	i
Cc1nc(OCC(C)C)c2sc3nc4c(cc3c2n1)COC(C)(C)C4	i	?	17%	21µM*	25%	i
COc1cc(C(=O)NCC2(c3ccccc3)CCCC2)cc(OC)c1OC	i	15µM*	30%	15µM*	8%	i
O=C(NCCS(=O)(=O)N1CCN(c2ccc(F)cc2)CC1)C12CC3CC(CC(C3)C1)C2	i	18µM*	-2%	16µM*	2%	i
CCOc1ccc(C(=O)Nc2ccc(-c3nc4ccccc4[nH]3)cc2)cc1[N+](=O)[O-]	i	21µM*	?	18µM*	?	i
COc1ccccc1C(=O)N=Nc1c(O)[nH]c2ccc([N+](=O)[O-])cc12	?	?	4%	23µM*	2%	i
O=C(Nc1ccc(C(=O)O)cc1)Nc1ccc([N+](=O)[O-])cc1	i	13%	19%	-5%	6%	i
Cc1ccc(OCC(=O)Nc2nc(-c3ccc(Br)cc3)ns2)cc1	nt	-30%	nt	?	nt	nt
COC(=O)Oc1ccc(/C=N/NC(=O)CSCc2ccccc2Br)cc1OC	i	23µM*	-5%	15µM*	-30%	i
CCOc1ccccc1NS(=O)(=O)c1c(-c2ccc(C)cc2)csc1C(=O)OC	i	?	nt	16µM*	nt	?
O=C(COC(=O)c1ccc(S(=O)(=O)NCc2ccco2)cc1)Nc1ccc(Cl)cn1	i	2%	16%	8%	14%	i
CC(C)N(C(=O)Cn1cc(SCC(=O)Nc2ccccc2F)c2ccccc21)C(C)C	nt	?	nt	13µM*	nt	nt
Cc1c(C(=O)NNC(=O)c2csc(N3CCOCC3)n2)oc2ccc(Br)cc12	i	-21%	-13%	?	-8%	i
Cc1ccc(CCNc2ncnc(Cl)c2N)cc1	?	0.46µM*	0.65µM*	0.52µM*	?	?
COc1ccc(C(=O)N/C(=C\c2cn(C)c3ccccc23)C(=O)N2CCN(C)CC2)cc1OC	i	?	1%	?	-3%	i
O=C(CN1C(=O)c2cccnc2Oc2ccc(Cl)cc21)NC1CCCCC1	i	?	-1%	-22%	-4%	i
COc1ccc(-c2ccc(CCC(=O)O)n2CC(C)C)cc1	i	?	?	21µM*	?	?
Cc1c(C(=O)NCc2ccc(Cl)cc2)oc2ccc3c(c12)C(=O)CC(C)(C)O3	nt	?	nt	15µM*	nt	nt
COc1ccc(NC(=O)c2cc(C(C)C)on2)cc1OC	21µM*	?	13%	-1%	-2%	i
Cc1ccc(S(=O)(=O)c2cn(C)c3cc(N4CCCCC4)c(F)cc3c2=O)cc1	i	?	nt	?	nt	i
COC(=O)[C@@]12CCCN1[C@H](c1ccc(SC3CCCCC3)cc1)[C@H]1C(=O)N(C)C(=O)[C@H]12	i	?	-2%	16µM*	-1%	i
SMILES	KB-V1 MDR tox	DT40 TDP1 CPT	HT1080NT lethal	DT40 TDP1 no CPT	HT1080 IDH1KD tx	KB-3-1 cytotox
CNc1ccc(/C=C2\C=Cc3ccccc32)cc1OC	i	-5%	nt	?	nt	?
COc1ccc(-n2ncc(Cl)c(Cl)c2=O)cc1	?	4.1µM*	4.6µM*	2.9µM*	8.2µM*	5.2µM*
C=CCn1c(=S)[nH]c2nc3c(cc2c1=O)CCCC3	i	?	8.9µM*	?	8.9µM*	?
CN(C(=O)CCc1nnc(-c2ccc(-c3ccccc3)cc2)o1)C1CCOCC1	nt	?	-1%	13µM*	0%	nt
O=C(COc1ccc(Br)cc1CO)N1CCCc2ccccc21	?	-6%	-6%	26µM*	0%	i
CCOC(=O)CN(C(=O)c1snc(C(N)=O)c1N)C(C(=O)NCCC(C)C)c1ccc(C)cc1 (stereo unspecified)	i	-25%	5%	-20%	6%	i
COc1ccc(S(=O)(=O)N2CCN(c3nc(-c4cccs4)nc4ccccc34)CC2)cc1	?	?	1%	?	1%	i
C[N+]1(CC(=O)c2ccc3c(c2)CCCC3)CCOCC1	i	6%	nt	-20%	nt	?
COC(=O)c1ccc(NC(=O)c2cc(=O)c3ccc(C)cc3o2)cc1	i	-20%	nt	-6%	nt	i
Cc1ccc(NC(=O)c2noc3c2CC(C(C)(C)C)CC3)cc1 (stereo unspecified)	i	?	18%	23µM*	6%	i
Cn1nc(-c2ccc3c(c2)OCCO3)c2ccccc2c1=O	?	?	-15%	21µM*	-1%	i
COC(=O)c1sccc1NC(=S)N1CCN(c2cccc(C)c2C)CC1	?	18µM*	-20%	23µM*	-8%	?
CC(c1ccco1)N(C(=O)c1ccccc1NS(=O)(=O)c1ccc(Cl)c([N+](=O)[O-])c1)c1ccccn1 (stereo unspecified)	?	?	-6%	?	1%	i
CCOc1ccc(NC(=O)c2ccccn2)cc1	21µM*	-45%	?	13µM*	?	?
CCOC(=O)c1c(NC(=O)COC(=O)c2cccnc2OCC)sc(C(=O)N(CC)CC)c1C	i	?	1%	18µM*	-16%	i
O=C(c1cc(C2CC2)nn1-c1ccccc1)N1CCN(S(=O)(=O)c2ccccc2F)CC1	i	3%	5%	-4%	2%	i
CCc1ccccc1NC(=O)Cc1c(C(=O)O)[nH]c2ccc(Cl)cc12	i	-3%	nt	-1%	nt	i
